Rows were chosen to be rich in hits. Some 0.59% of all compounds tested hit in one or more screens of this group.
Rv3671c protease: inhibitors of M. tuberculosis serine protease Rv3671c | P9WHR9 | inhibition, % at 5.96 µM | 0.048% of 320,000 active; in the data active = inhibition above about 38%;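 also: extracellular domain of Rv3671c used as enzyme; 0% = enzyme with DMSO and 100% = no enzyme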
Mtb UGM inh: Mtb UDP-galactopyranose mutase inhibition | purified UGM, fluorescence polarization probe displacement | inhibition, % at 10 µM | 0.06% of 320,000 active; in the data active = inhibition above about 10%, passing the limit was not always enough
Target sequence (P9WIQ1 whole entry, looked up): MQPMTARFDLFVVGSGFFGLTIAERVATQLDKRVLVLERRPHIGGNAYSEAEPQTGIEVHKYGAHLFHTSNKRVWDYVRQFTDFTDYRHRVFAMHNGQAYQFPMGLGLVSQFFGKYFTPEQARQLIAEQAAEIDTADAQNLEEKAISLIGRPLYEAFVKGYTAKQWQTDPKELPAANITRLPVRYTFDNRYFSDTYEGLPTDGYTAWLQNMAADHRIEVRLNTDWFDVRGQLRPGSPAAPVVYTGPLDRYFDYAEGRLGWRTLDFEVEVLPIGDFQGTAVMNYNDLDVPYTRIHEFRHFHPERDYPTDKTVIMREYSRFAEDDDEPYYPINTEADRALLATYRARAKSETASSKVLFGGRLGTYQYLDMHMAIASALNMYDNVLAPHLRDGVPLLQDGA
DUSP3 inh: inhibitors of human VHR1 phosphatase (DUSP3) | AID 1654 | recombinant VHR phosphatase, pNPP absorbance | P51452 | inhibition, % at 13.3 µM | 0.52% of 290,000 active; in the data active = inhibition above about 50%
Target sequence (P51452 whole entry, looked up): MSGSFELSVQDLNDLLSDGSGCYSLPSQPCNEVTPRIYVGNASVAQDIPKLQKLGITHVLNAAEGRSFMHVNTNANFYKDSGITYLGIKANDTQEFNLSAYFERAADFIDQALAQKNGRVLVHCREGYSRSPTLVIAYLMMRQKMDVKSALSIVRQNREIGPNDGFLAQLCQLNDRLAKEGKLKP
Mtb bLac sens: beta-lactam sensitization of Mtb H37Rv; inhibition, % at 25 µM; M. tuberculosis H37Rv growth with meropenem, percent inhibition; 0.27% of 330,000 active; call rule not given here;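 also: growth measured after seven days incubation then overnight dye step; 0% = bacteria only wells and 100% = bacteria with antibiotic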
Mtb hypoxia rep: reduces hypoxia-regulated biosensor signal in M. tuberculosis; 0.1% of 300,000 active; M. tuberculosis hypoxia-regulated fluorescent reporter, fluorescence; AID 1159583; fluorescence inhibition, % (no concentration beside the values); in the data active = fluorescence inhibition mostly above about 23%, no sharp cut-off; inactive = mostly below about 17%
Active calls of the source: *; u = inconclusive; x = no result shown.

SMILES	Rv3671c protease	Mtb UGM inh	DUSP3 inh	Mtb bLac sens	Mtb hypoxia rep
COc1cccc(-c2noc(CCC(=O)NCCc3ccccc3)n2)c1	-2	1	58*	8	-1
Brc1ccc(-c2csc(NNC3=NCCCCC3)n2)cc1	6	1	10	1	5
CC(C)Oc1ccc(CNC(=O)Cn2ccc3cc(S(=O)(=O)N4CCCC4)ccc32)cc1	-4	-2	53*	-1	10
Cc1nn2c(C)c(C(=O)Nc3ccccc3)cnc2c1C#N	-3	0	51*	1	7
Cc1cc(N/N=C/c2ccccc2O)c2ccccc2n1	5	1	12	99	x
COC(C(=O)N/N=C(\C)c1ccc(C)cc1)c1ccccc1 (stereo unspecified)	x	2	52*	-2	x
CCC(=O)Nc1cc2c(C)cc(=O)oc2cc1C	-3	1	56*	-10	x
CC(=O)OCC1OC(OCc2cn(CC3CCC(Cn4cc(COC5OC(COC(C)=O)C(OC(C)=O)C(OC(C)=O)C5OC(C)=O)nn4)O3)nn2)C(OC(C)=O)C(OC(C)=O)C1OC(C)=O (stereo unspecified)	x	x	x	x	5
COc1ccc(NC(=O)CCc2nnc3ccc(NCc4ccc5c(c4)OCO5)nn23)cc1	-4	-1	14	u	-1
CCO[C@H]1OC(C(=O)N2CCN(Cc3ccc4c(c3)OCO4)CC2)=C[C@@H](C(C)(C)C)[C@@H]1CCCO	-5	0	30	-1	x
Cn1c(=O)[nH]c(=O)c2c1nc(SCC(N)=O)n2Cc1cccc(Br)c1	-11	2	52*	1	1
O=c1/c(=C/c2ccc(O)c([N+](=O)[O-])c2)sc2nc3ccccc3n12	x	x	75*	x	x
O=C(c1ccc(F)c(F)c1)N1CCC2(CC1)NCCc1[nH]cnc12	-3	1	29	-7	3
CC(C)CN=c1cc(-c2ccccc2)oc2ccc(Cl)cc12	-11	3	5	37	42*
Cc1ccc(C(=O)N/C(=C\c2ccc(-c3cccc([N+](=O)[O-])c3)o2)C(=O)NCCCN(C)C)cc1	-2	-1	54*	1	13
COc1ccc(N=NC2C(=O)N(c3ccccc3)N=C2C)cc1 (stereo unspecified)	2	2	2	86	-3
Cc1cc(C(F)F)nn1CC(=O)NCc1ccc(Cl)cc1Cl	-1	5	-10	2	1
COc1ccc(-c2noc(CCC(=O)NCCc3ccccc3)n2)cc1	-1	0	x	-7	10
CN(CC(=O)Nc1ccc(OC(F)(F)F)cc1)C(=O)/C=C/c1ccco1	-5	-3	x	1	6
Cc1cccc(Nc2nc(N)c([N+](=O)[O-])c(NCc3ccccc3)n2)c1	-36	-1	9	23	-14
O=C(NC(CO)Cc1ccccc1)c1ccccc1 (stereo unspecified)	-7	0	-11	1	-1
CCC1CCCCN1CCCNC(=O)c1cn(CC)c2ccc(S(=O)(=O)N(C)C3CCCCC3)cc2c1=O (stereo unspecified)	-6	-2	51*	11	-7
c1coc(-c2nc(-c3ccco3)c(-c3ccco3)nc2-c2ccco2)c1	8	0	51*	-7	1
[O-][n+]1c2ccccc2[n+]([O-])c2cc(O)ccc21	-2	3	6	60	42*
Cc1ccc(Cn2c(=N)c(S(=O)(=O)c3ccc(Br)cc3)cc3c(=O)n4ccccc4nc32)cc1	3	2	1	-12	-1
SMILES	Rv3671c protease	Mtb UGM inh	DUSP3 inh	Mtb bLac sens	Mtb hypoxia rep
Cc1cc(=O)[nH]c2ccccc12	-3	0	12	-8	x
Cc1occc1C(=O)NCCc1cccc(Cl)c1	0	-1	-15	-7	x
N#Cc1ccccc1OCC(=O)NC(=O)NCc1ccccc1	-1	-4	47	7	6
CC(=O)OCCn1c(C)[n+](CCOC(C)=O)c2cc(Cl)c(Cl)cc21	-4	1	24	-8	13
COc1ccc(C2C(C#N)=C(N)Oc3cc(N)ccc32)cc1 (stereo unspecified)	x	-1	56*	3	7
C/C(=N/NC(=O)c1ccncc1)c1cc2ccc(O)cc2oc1=O	9	42*	-1	99	x
CCCCOC(=O)c1ccccc1C(=O)OCCCC	-1	1	x	5	6
O=C(Cc1ccc(Cl)c(Cl)c1)N/N=C/c1cccnc1	-6	-3	57*	-4	x
Cc1nnc(NC(=O)CSc2ccc(-c3cccnc3)nn2)s1	1	5	-17	-3	10
O=C1C=C(c2cc3ccccc3s2)CC(c2ccc(Cl)cc2)C1 (stereo unspecified)	x	x	x	x	5
Cc1c(C(=O)NCC2COc3ccccc3O2)oc2ccc(S(=O)(=O)N(C)C3CCCCC3)cc12 (stereo unspecified)	-9	1	52*	14	2
CCOc1ccc2nc(NC(=O)c3ccccn3)sc2c1	-1	-3	23	96	-8
CCOc1cc(/C=C2/C(=N)N3C(=NC2=O)SN=C3S(C)(=O)=O)ccc1OC(=O)c1ccco1	-12	-5	-13	2	-3
Cc1ccc(-c2nc(Nc3ccc(O)cc3)c3ccccc3n2)cc1	7	-3	51*	65	18
O=C(Nc1cccc(O)c1)c1cccc(NC(=O)c2cccs2)c1	-18	-1	36	-2	54*
Cc1ccc(S(=O)(=O)c2nnn3c2nc(NCCCN2CCCC2=O)c2ccccc23)cc1C	-7	0	9	5	17
O=C(Nc1ccc(F)cc1)Nc1nnc(-c2ccco2)s1	-10	-1	5	1	-17
CC1SC(c2ccc(Cl)cc2Cl)NC1=O (stereo unspecified)	7	2	57*	-16	x
NC(=O)COC(=O)C1c2ccccc2Oc2ccccc21	-2	3	x	8	9
O=c1[nH]c(CN2CCN(C/C=C/c3ccccc3)CC2)nc2cc(Cl)ccc12	-4	4	54*	97	6
O=C(O)/C=C/C(=O)NC1CCCCC1	3	0	11	2	1
Cc1cccc(C)c1NC(=S)NC(C)CCc1ccccc1 (stereo unspecified)	-2	0	60*	1	-8
CCCn1c(C)cc(C(=O)Cn2nnc3ccccc3c2=O)c1C	11	-1	11	-5	5
O=C(CSc1n[nH]c(-c2ccccc2O)n1)N1CCCc2ccccc21	3	0	52*	-1	6
O=c1c2c(-c3ccccc3)csc2nc2c3ccccc3c(NCCN3CCOCC3)nn12	x	x	22	x	41*
SMILES	Rv3671c protease	Mtb UGM inh	DUSP3 inh	Mtb bLac sens	Mtb hypoxia rep
Cc1nn(C)c(C)c1S(=O)(=O)N(CC(=O)N1CCc2ccccc21)c1ccc(C(C)C)cc1	-1	2	50*	4	-1
CCCCNC(=O)n1c(SC)nc2ccccc21	1	2	24	-5	x
COc1ccc(C(=O)C2CCCN(C3CSCCSC3)C2)c(C)c1 (stereo unspecified)	3	-1	1	99	-5
CC(C)NC(=O)c1ccc(CSCc2ccccc2Cl)o1	2	5	57*	-4	5
CC1=CC(C#N)(C#N)C(C#N)(C#N)C(c2ccccc2)N1 (stereo unspecified)	43*	-2	17	0	x
Cc1cccc(NC(=O)N2CCCC2)c1	0	-1	52*	-3	3
